Screen size: about 290,000 compounds; about 3,500 (1.2%) were called active.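 The calls were made as follows: active = inhibition above the campaign mean inhibition over all tested compounds plus 3 SD (cut at about 28% in these data); inactive = the rest.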 The entries come from a sample that favours actives as a whole.
tested on: M18 aspartyl aminopeptidase (Plasmodium falciparum 3D7); test: PfM18AAP inhibitors, malaria aminopeptidase, primary screen, biochemical, QFRET, recombinant enzyme (AID 1822); conditions: H-Glu-NHMec fluorogenic cleavage, at 7.35 µM, stronger effect = higher value;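 also: 0% = plate median of test compound wells and 100% = 2 mM ZnCl2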

Structure (SMILES) | inhibition
COc1ccc(NC(=O)C2CCN(S(=O)(=O)c3ccc4[nH]c(=O)oc4c3)CC2)c(OC)c1 | 2.9% (inactive)
O=C(O)c1cccc(N2C(=O)Nc3ccccc3N2O)c1 | -0.41% (inactive)
COc1cc(NC(=O)C2=CC(c3ccc(C)cc3)=NS(=O)(=O)N2C)cc(OC)c1OC | 13.1% (inactive)
CCc1[nH]nc(C(=O)N2CCCC(CO)(Cc3ccc(F)cc3F)C2)c1C (stereo unspecified) | -13.6% (inactive)
C/C(=N\NC(=O)c1ccccc1F)c1ccccn1 | -8.33% (inactive)
Oc1ccc(-n2nnnc2SCc2c(F)cccc2Cl)cc1 | 9.59% (inactive)
Cc1nc2ccccc2n1CC(=O)N/N=C/c1cccnc1 | 0.09% (inactive)
CCC(CC)c1nnc(NC(=O)C2CCN(C(=O)c3ccco3)CC2)s1 | 31.2% (active)
NS(=O)(=O)c1ccc(CCNC(=O)c2nc(CS(=O)(=O)c3ccc(Cl)cc3)no2)cc1 | -4.83% (inactive)
O=C(NNC(=O)c1ccco1)Nc1ccccc1 | 48.6% (active)
Cc1ccnc(-n2sc3ccccc3c2=O)n1 | 42% (active)
Cc1ccc(NC2CCCN(C(=O)CCC3(C)CC3)C2)cc1C (stereo unspecified) | 12.1% (inactive)
CC(=O)Nc1cccc(C(=O)OCN2C(=O)c3ccccc3C2=O)c1 | 1.1% (inactive)
C=CCn1c(Cn2nnc3ccccc32)nnc1SCC(=O)N/N=C/c1cc(Br)cc(OC)c1O | 28.3% (active)
N#CCC(=O)N/N=C/c1ccc(SCC(=O)Nc2ccccc2)o1 | 34.6% (active)
Cc1ccc(Nc2nnc(SCC(=O)c3cc4ccccc4o3)s2)cc1C | 6.69% (inactive)
Oc1ccccc1N1CCN(C(=S)NCc2ccccc2)CC1 | 9.57% (inactive)
COC(=O)c1c(NC(=O)CCN2CCOCC2)sc2c1CCCC2 | -1.78% (inactive)
O=C(NC(=S)N1CCCCC1c1cccnc1)c1ccccc1 (stereo unspecified) | 4.53% (inactive)
Cc1nnc(N/N=C/c2ccccn2)[nH]c1=O | 8.17% (inactive)
CCOC(=O)c1cc(Sc2ccccc2N)cc(C(=O)OCC)n1 | 10.8% (inactive)
O=C(N/N=C/c1ccc(OC(=O)c2ccccc2Cl)cc1)c1ccc(O)cc1 | 8.47% (inactive)
O=C(Nc1ccccc1)Nc1nnc(COc2ccccc2F)s1 | -2.7% (inactive)
CCCc1nnc(NC(=O)CCC(=O)N2CCN(S(=O)(=O)c3ccc(OC)cc3)CC2)s1 | 3.89% (inactive)

Structure (SMILES) | inhibition
COc1ccc(C(=O)O/N=C(\N)c2ccccn2)cc1[N+](=O)[O-] | -11.1% (inactive)
O=C(CN1C(=O)NC2(CCCCC2)C1=O)NCCc1c[nH]c2ccccc12 | 0.15% (inactive)
Cc1[nH]n(-c2ccccc2)c(=O)c1/C=N/NC(=O)c1ccoc1C | -3.48% (inactive)
COc1ccc2c(CC(=O)N3CCc4cc(OC)c(OC)cc4C3)coc2c1 | 3.64% (inactive)
COc1ccc(NS(=O)(=O)c2cc(C(=O)Nc3ccccc3C(=O)O)ccc2C)cc1 | 1.9% (inactive)
CCC(C)[C@H](NC(=O)N1CCn2c1nc1ccccc12)C(=O)NCc1ccc(OC)cc1 (stereo partly specified) | 9.53% (inactive)
Cc1cc(N/N=C/c2ccccc2F)c2ccccc2n1 | 3.64% (inactive)
C/C(=C\C(=O)c1cccnc1)Nc1ccc(C)c(C)c1 | 1.47% (inactive)
O=C(CCCN1C(=O)/C(=C/c2cccs2)SC1=S)Nc1ccc(O)cc1 | 1.87% (inactive)
COc1cccc2cc(-c3cc(=O)oc4cc(C)c(O)cc34)oc12 | 41.3% (active)
O=C(NCc1cccnc1)C12CC3CC(CC(C3)C1)C2 | -7.72% (inactive)
O=C(CN1CCN(S(=O)(=O)c2cc(Cl)ccc2Cl)CC1)c1ccc(O)c(O)c1 | 71.5% (active)
CC(C)(C)c1ccc(C(CC(=O)O)NS(=O)(=O)Cc2ccccc2)cc1 (stereo unspecified) | -3.96% (inactive)
COc1cccc(N(CC(=O)NCc2ccccc2)C(=O)CCC(=O)Nc2nccs2)c1 | -7.44% (inactive)
Cc1ccc(Cc2cnc(NC(=O)/C(C#N)=C/c3ccc(-c4cccc([N+](=O)[O-])c4)o3)s2)cc1 | 1.04% (inactive)
COc1cccc2sc(NNC(=O)c3nc4ccccc4s3)nc12 | 30.1% (active)
CCCOc1ccc(C2NC(=O)NC(c3ccccc3)=C2C(C)=O)cc1OCC (stereo unspecified) | -0.97% (inactive)
CCOC(=O)c1sc(/N=C/C2=C(O)CC(C)(C)CC2=O)c(C(=O)OCC)c1C | -7.73% (inactive)
CCC(CC)c1nnc(NC(=O)/C=C/c2ccco2)s1 | 2.71% (inactive)
Cc1ccsc1/C=N/Nc1ccc(Cl)nn1 | 38.9% (active)
CCN1/C(=C/c2ccc3ccc(C)cc3[n+]2CC)Sc2ccccc21 | -2.79% (inactive)
CCOc1ccc2nc(NC(=O)c3cc([N+](=O)[O-])ccc3N3CCOCC3)sc2c1 | -2.3% (inactive)
N#Cc1ccc(C(c2ccc(C#N)cc2)n2cncn2)cc1 | 51.3% (active)
Cc1ccccc1CN1CCC(C(=O)Nc2ccc(Oc3cccnc3)cc2)CC1 | 0.98% (inactive)

Structure (SMILES) | inhibition
O=C(CSC1=Nc2ccccc2C2=NC(CC(=O)NCc3ccco3)C(=O)N12)NCc1ccco1 (stereo unspecified) | 7.17% (inactive)
CCOCCCNC(=O)c1ccc(CS(=O)(=O)c2cccc(C(F)(F)F)c2)o1 | 78.5% (active)
Cc1ccc(-n2[nH]c(C)c(/C=N/NC(=O)c3cccc([N+](=O)[O-])c3)c2=O)cc1C | 1.83% (inactive)
COc1ccc(OC)c(Nc2nc(-c3ccc(O)c(O)c3)cs2)c1 | 56.5% (active)
CCN1CCN(C(=O)C2CCN(S(=O)(=O)c3cc(Cl)ccc3Cl)CC2)CC1 | -5.08% (inactive)
CCOc1ccccc1N1CCN(C(=S)Nc2ccc(S(N)(=O)=O)cc2)CC1 | 9.49% (inactive)
CCOC(=O)N1CCN(C(=O)c2ccc3c(=O)n(CCc4ccc(OC)c(OC)c4)c(=O)[nH]c3c2)CC1 | 4.45% (inactive)
Cc1ccc(-c2cc(C(=O)NCc3cn(C)nc3C)c3cc(Br)ccc3n2)cc1 | 0.33% (inactive)
NS(=O)(=O)c1ccc(Nc2nc(-c3ccccc3)cs2)cc1 | 2.74% (inactive)
O=C1CSC(=S)N1c1ccc(O)cc1 | 8.71% (inactive)
COc1ccc(NC(=O)CN(C)C(=O)CNC(=O)C2CCCCC2)cc1 | 5.81% (inactive)
Cc1ccc(NNC(=O)c2cccs2)cc1Cl | 28.9% (active)
O=C(Nc1cccnc1Cl)c1cc(-c2cccc(Cl)c2)on1 | -1.19% (inactive)
O=C(Nc1ccc(F)cc1)c1ccc(S(=O)(=O)NCc2cccnc2)cc1 | 1.68% (inactive)
CC(C)=CCN1CCN(CCCc2ccccc2)CC1CCO (stereo unspecified) | -4.62% (inactive)
CC1CCN(S(=O)(=O)c2ccc3c(ccn3CC(=O)O)c2)CC1 | 4.44% (inactive)
NC(=O)C1CCCN(CC(=O)N2CCN(c3ccccc3)CC2)C1 (stereo unspecified) | 0.08% (inactive)
COc1ccc(Cl)cc1NC(=O)CN1CCN(C(=O)N2CCOCC2)CC1 | -7.2% (inactive)
COc1ccc(C(=O)NC(C)Cn2nc(C)cc2C)cc1OC1CCN(C(C)=O)CC1 (stereo unspecified) | 2.44% (inactive)
COc1ccc2c(c1)C(C)=CC(C)(C)N2C(=O)Nc1ccccc1 | 34.2% (active)
Cc1ccc(N(C(=O)c2snc(C(N)=O)c2N)C(C(=O)NCC2CCCO2)c2c[nH]c3ccccc23)cc1 (stereo unspecified) | 2.71% (inactive)
CCN(CC)c1ccc(NC(=O)CCc2nnc3ccc(N4CCCCC4)nn23)c(C)c1 | 34.1% (active)
Cc1cccc([C@@H]2[C@@H]3C(=O)N(C)C(=O)[C@@H]3[C@@H]3C(=O)Nc4ccccc4C(=O)N23)c1 | -3.83% (inactive)
COc1ccccc1N1CCN(/N=C/c2ccc(O)cc2O)CC1 | 9.99% (inactive)

Structure (SMILES) | inhibition
Cc1cc(C)c([N+](=O)[O-])cc1-c1ccc(/C=N/NC(=O)c2nonc2N)o1 | 4.59% (inactive)
CCC(=O)NC(Nc1cc(C)ccn1)(C(F)(F)F)C(F)(F)F | -6.4% (inactive)
CCC(C)C(NC(=O)C1CCC(=O)N1C(=O)OCc1ccccc1)C(=O)NC(C(=O)N1CCCC1C(N)=O)C(C)CC (stereo unspecified) | 1.63% (inactive)
CCn1c2ccc(F)cc2c2nnc(SCCN3CCOCC3)nc21 | 10.1% (inactive)
COc1ccc(-c2onc3ccc(C(C)=O)cc23)cc1 | 13.4% (inactive)
Cc1c(CC(=O)N2CCN(C(=O)C3COc4ccccc4O3)CC2)c(=O)oc2c(O)c(O)ccc12 (stereo unspecified) | 56.5% (active)
CCn1c(SCC(=O)Nc2ccc(Br)cc2)nc2sc3c(c2c1=O)CCN(C)C3 | 7.65% (inactive)
CCOC(=O)C1(Cc2cccc(OC)c2)CCCN(C(=O)CCSC)C1 (stereo unspecified) | -2.88% (inactive)
Cc1ccsc1/C=N/NC(=O)Cc1cc(=O)[nH][nH]1 | 1.38% (inactive)
Cc1ccc(-n2c(C)cc(/C=N/Nc3ccc([N+](=O)[O-])cn3)c2C)c(C)c1 | 7.66% (inactive)
O=C(c1ccncc1)c1ccc([N+](=O)[O-])cc1 | -0.4% (inactive)
COc1cc(S(=O)(=O)Nc2ncn[nH]2)ccc1Cl | 51.4% (active)
O=C(Oc1ccccc1C(=S)N1CCCCC1)c1cc([N+](=O)[O-])cc([N+](=O)[O-])c1 | 13.9% (inactive)
Cc1cc(C)nc(-n2nc(C)cc2NC(=O)c2ccc(Br)o2)n1 | -3.58% (inactive)
COc1cccc2cc(C(=O)NCc3ccc(C)cc3)c(=N)oc12 | 3.31% (inactive)
CCOc1ccc(C(=O)Nc2cccc(SC)c2)cc1 | -1.4% (inactive)
COc1ccccc1N1CCN(C(=O)CSc2ncnc3c2cnn3-c2ccc(C)c(C)c2)CC1 | -5.63% (inactive)
O=C(O)c1cccc(NC(=S)N/N=C/c2c[nH]c3ccccc23)c1 | 38.5% (active)
CCN(CC)c1ccc(C(=O)NNC(=O)CCc2nc3ccccc3c(=O)[nH]2)cc1 | -7.26% (inactive)
Cc1cc(NC(=O)CSc2nc(=O)cc(N)n2-c2ccc(F)cc2)no1 | 2.27% (inactive)
COc1ccc(OC)c2sc(NC(=O)C3COc4ccccc4O3)nc12 (stereo unspecified) | -7.49% (inactive)
Clc1ccc(N/N=C/c2cccs2)nn1 | 31.6% (active)
CC1(C)CC(=O)C/C(=N\NC(=O)c2cccs2)C1 | 38.3% (active)
CC(=O)Nc1ccc(NC(=O)[C@@H](NC(=O)c2cccc(C)c2)C(C)C)cc1 | -0.5% (inactive)

Reference: PubChem BioAssay AID1822 (The Scripps Research Institute Molecular Screening Center, 2009)
